PMC4552634, “A New Set of Chemical Starting Points with Plasmodium falciparum Transmission-Blocking Potential for Antimalarial Drug Discovery” (PLoS ONE, 2015)
About 3,200 (25%) of roughly 13,000 compounds showed an effect of 50% or more. This is one part of the list.

What follows are compounds tested on P. falciparum stage V gametocytes. Conditions: 48 h, 5 µM; inhibitor.
Parameters: BacTiter-Glo ATP luminescence viability of purified stage V gametocytes in 384-well plates, per cent inhibition versus DMSO

| Compound | % Inhibition |
| --- | --- |
| Cc1cc(-c2ccc(CNCCc3cccs3)cc2)ccc1S(=O)(=O)NCc1ccccc1 [TCMDC-132473] | 18.33% |
| COc1ccc2cc(-c3nc(-c4c(Cl)cccc4Cl)[nH]c3-c3ccnc(NCCCN4CCN(C)CC4)c3)ccc2c1 [TCMDC-141250] | 55.44% |
| O=C1C(c2ccccc2)=C(Nc2cccc([N+](=O)[O-])c2)c2ccccc21 [TCMDC-125484] | 25.85% |
| O=C(/C=C/c1ccc(Cl)c(Cl)c1)NCCCCCN1CCCC(CNC(=O)c2sc3ccccc3c2Cl)C1 (centres unmarked) [TCMDC-139583] | 81.46% |
| Cc1cc(N[C@@H](CC(C)C)C(=O)NCc2cccc(F)c2)nc(NCC2CCCCC2)n1 [TCMDC-134916] | -56.42% |
| CC(Oc1cc(-n2cnc3ccc(NC(=O)CCN4CCCCC4)cc32)sc1C(N)=O)c1ccccc1Cl (centres unmarked) [TCMDC-135370] | 69.65% |
| CC(Cc1ccc(S(=O)(=O)N(C(C)C)C(C)C)cc1)NCC(O)c1cccc(C(F)(F)F)c1 (stereo not drawn) [TCMDC-131526] | 19.58% |
| CN1CC=C(c2c[nH]c3ccc(OCc4ccccc4)cc23)CC1 [TCMDC-132113] | -6.135% |
| Cc1ccccc1C1CCN(C2CCC(NC(=O)c3cc(-c4ccc(Cl)cc4)cs3)CC2)CC1 (centres unmarked) [TCMDC-133529] | 65.99% |
| CC(Oc1ccc(Cl)cc1)C(=O)N(C)C1CCN(CCCCCNC(=O)/C=C/c2ccc(Cl)c(Cl)c2)CC1 (centres unmarked) [TCMDC-139989] | -40.26% |
| COc1cc(CCNC(=O)Cc2ccc3ccccc3c2)ccc1OCc1ccccc1 [TCMDC-137227] | 57.44% |
| CCCNS(=O)(=O)c1ccc(NC(=O)C(C)Oc2ccc([N+](=O)[O-])cc2)cc1 (centres unmarked) [TCMDC-125122] | 65.91% |
| O=C(c1cc2nc3c(c(C(F)(F)F)n2n1)CCc1ccccc1-3)N1CCN2CCCC2C1 (stereo not drawn) [TCMDC-123850] | 0.1952% |
| CCNC(=O)Nc1cccc(-c2cccc(-c3nc4c(C)cccc4[nH]3)c2)c1 [TCMDC-133172] | -6.099% |
| Cc1nnc2c(NC(=O)NC(C)C)cc3cc(-c4ccc(CN5CCCCC5)cc4)ccc3n12 [TCMDC-136738] | 50.46% |
| COc1ccc2nccc([C@@H](O)CN3CCC(NCc4ccc5c(c4)OCCO5)CC3)c2c1 [TCMDC-141123] | 9.641% |
| Cn1cc(C(=O)Nc2cccc(-c3cccc(-c4nc5ccccc5[nH]4)c3)c2)n(C)c1=O [TCMDC-137135] | -5.62% |
| O=C(Cc1cnc[nH]1)Nc1ccc(-c2cccc(-c3nc4ccc(F)cc4[nH]3)c2)cc1 [TCMDC-136941] | 11.61% |
| CCCC(C)C(=O)N1CCOC(COCc2cccc(C(F)(F)F)c2)(c2ccc(Cl)cc2)C1 (stereo not drawn) [TCMDC-141953] | 24.89% |
| OCCN1CCN(c2nc(Nc3cccc(F)c3)c3cnn(-c4ccccc4)c3n2)CC1 [TCMDC-124948] | 87.2% |
| O=C(Nc1ccc(F)cc1)NC1CCN(c2ccnc3ccccc23)C1 (centres unmarked) [TCMDC-133577] | 52.59% |

| Compound | % Inhibition |
| --- | --- |
| CC(C)NCc1ccc(-c2cccc(NC(=O)c3cccc(C#N)c3)c2)cc1 [TCMDC-132649] | 48.87% |
| Cc1cc(Nc2ncc(Cl)c(Nc3ccccc3C(N)=O)n2)n[nH]1 [TCMDC-134170] | -34.04% |
| Nc1cc(-c2cc3c(OCc4ccccc4)cccc3[nH]2)ccn1 [TCMDC-134290] | -55.8% |
| CN(C)C(=O)CN1CCN(c2ncnc(N3CCc4c([nH]c5ccccc45)[C@@H]3c3ccc4c(c3)CCO4)n2)CC1 [TCMDC-138571] | 5.552% |
| Clc1ccc2c(NCc3ccc4c(c3)OCO4)ccnc2c1 [TCMDC-125106] | -11.41% |
| Cc1nc(C)n(CC(=O)Nc2cccc(-c3cccc(-c4nc5ccc(C(F)(F)F)cc5[nH]4)c3)c2)n1 [TCMDC-137134] | -7.323% |
| O=C(/C=C/c1ccc(Cl)c(Cl)c1)NCCCCCN1CCC(NC(=O)Nc2ccc(F)c(F)c2)CC1 [TCMDC-135714] | -48.39% |
| CCCCCCNCc1c(O)ccc2c(CNCCCCCC)c(O)ccc12 [TCMDC-137592] | -1.678% |
| COc1cc(C(=O)N2N=C(c3c(-c4ccccc4)c4cc(Br)ccc4[nH]c3=O)CC2c2cccc([N+](=O)[O-])c2)cc(OC)c1OC (stereo not drawn) [TCMDC-124218] | 43.01% |
| O=C(Nc1ccc(CC(=O)N2CCc3cc(Cl)c(N4CCN(C/C=C/c5ccccc5)CC4)cc32)cc1)Nc1cccc([N+](=O)[O-])c1 [TCMDC-139475] | 6.892% |
| COc1ccc(NC(=O)/C=C/c2ccc(Cl)c(C(F)(F)F)c2)cc1OCCN(C(C)C)C(C)C [TCMDC-139646] | -39.1% |
| CC(C)(C)NCCN(Cc1ccc(-c2ccc(C(F)(F)F)cc2)cc1)C(=O)Cn1c(SCc2ccc(F)cc2)nc(=O)c2c1CCC2 [TCMDC-140978] | 110.1% |
| CC(C)Cn1ncc2c3c(N)nc(N)nc3ccc21 [TCMDC-137970] | 3.163% |
| CN1CCCC(CN2CCN(Cc3cccc(-c4ccc(-c5nc6ccccc6[nH]5)s4)c3)CC2)C1.O=C(O)C(F)(F)F (centres unmarked) [TCMDC-133904] | 49.15% |
| CN(C)c1ccc(C2c3nc[nH]c3CCN2C(=O)Nc2cccc([N+](=O)[O-])c2)cc1 (centres unmarked) [TCMDC-141569] | 12.33% |
| O=C(NCCCCN1CCC(c2c[nH]c3ccccc23)CC1)c1ccc(-c2ccc(C(F)(F)F)cc2)cc1 [TCMDC-138631] | 87.17% |
| O=C(c1cc(-c2ccccc2O)on1)N1CCN(C(c2ccccc2)c2ccccc2)CC1 [TCMDC-125470] | 18.53% |
| CCN(CC)CCCC(C)N=C(Nc1ccc(C#N)cc1O)Nc1ccccc1Br (centres unmarked) [TCMDC-140130] | 34.96% |
| CN1CCN(c2cc(-c3cccnc3)nc(-c3ccncc3)n2)CC1 [TCMDC-125593] | 52.46% |
| CCN(CC)CCN(Cc1ccc(-c2ccc(C(F)(F)F)cc2)cc1)C(=O)CN1C(CCc2cccc(F)c2F)=NS(=O)(=O)c2ccccc21 [TCMDC-141806] | 67.96% |
